# Reference: PubChem BioAssay AID540276 (National Center for Advancing Translational Sciences (NCATS), 2011)
# Hit rate of the full screen: of about 300,000 compounds, about 5,400 (1.8%) were called active. Not shown: some 28% with an inconclusive outcome. The call rests on the fitted dose curve; tested in HEK293 cells. What follows is part of a selection rich in actives, with near analogues and random picks from the rest. Where a call stands in place of a potency, no number is given.
# Test: qHTS for inhibitors of binding or entry into cells for Marburg Virus
# Details: Marburg virus pseudotyped entry inhibition, cell reporter; series mostly up to 37.8 µM
# Potency means the concentration at half of the fitted maximal effect.
row,SMILES,Potency
1,CN1C(CC(=O)Nc2ccc(Br)cc2)c2ccccc2CC1(C)C (stereo not given),11.2 µM (active)
2,O=C(c1ccc(NS(=O)(=O)c2ccc3[nH]c(=O)[nH]c3c2)cc1)N1CCCCC1,inactive
3,CCCc1cc(=O)[nH]c(SCC(=O)Nc2ccc(S(=O)(=O)N3CCCC3)cc2)n1,inactive
4,COC(=O)CN(C(=S)Nc1ccc(Cl)cc1)C1CC(=O)N(c2ccc(OC)cc2)C1=O (stereo not given),inactive
5,Cc1cc(OCC(=O)NCC(O)c2ccccc2)c2c(C)c(C)c(=O)oc2c1 (stereo not given),inactive
6,N#CC1=C(SCc2ccc(C#N)cc2)N=C(N)C(c2nc(-c3ccccc3)cs2)C12CCCCC2 (stereo not given),7.08 µM (active)
7,COc1ccc(C)cc1NC(=O)CSc1nnc2ccc(-c3ccccn3)nn12,inactive
8,Cc1cccc2[nH]c(CN(C)C(=O)C3CCC(=O)N(CCc4ccccc4)C3)nc12 (stereo not given),inactive
9,Cc1c(C(=O)N2CCOCC2)[nH]c2ccc(OCc3ccccc3)cc12,inactive
10,C[N+](C)(CCCCCC[N+](C)(C)CCCN1C(=O)c2cccc3cccc(c23)C1=O)CCCN1C(=O)c2cccc3cccc(c23)C1=O,5.01 µM (active)
11,Cc1cc(C)cc(OCC(=O)Nc2nc3ccc([N+](=O)[O-])cc3s2)c1,inactive
12,CSc1ncc(C(=O)Nc2ccc(C)cc2C)c(C)n1,inactive
13,Cc1ccsc1C(=O)NNC(=O)COc1ccc(Br)cc1,inactive
14,COc1ccc(C(=O)Nc2ccccc2C(=O)N2CCN(c3ccccc3)CC2)cc1,inactive
15,O=C(NC(Cc1ccccc1)C(=O)N1CCCC(C(F)(F)F)C1)c1ccccc1 (stereo not given),inactive
16,COC(=O)C1CCCCN1C(=O)c1ccc(OC2CCN(C(C)=O)CC2)c(OC)c1 (stereo not given),inactive
17,Cc1noc(COc2ccccc2OCC(O)CNC(C)(C)C)n1 (stereo not given),inactive
18,C#CC(C)(CC)NC(=O)Cn1nnc(-c2ccc(OCc3c(F)cccc3Cl)cc2)n1 (stereo not given),inactive
19,Cc1nn(-c2ccccc2)c(C)c1NC(=O)COc1ccc(Cl)cc1Cl,11.6 µM (active)
20,O=C(COC(=O)COc1ccccc1F)Nc1cccc(S(=O)(=O)N2CCCCC2)c1,inactive
21,COc1ccccc1OCC(O)CN1CCOCC1 (stereo not given),inactive
22,Fc1ccc2[nH]c3c(N4CCN(Cc5ccc6c(c5)OCO6)CC4)ncnc3c2c1,8.91 µM (active)
23,COc1cc2c(cc1OC)/C(=C/C(=O)c1ccc(NC(C)=O)cc1)NCC2,inactive
24,CC1CCN(C(=O)CCc2nnc3ccc(NCc4ccco4)nn23)CC1,3.16 µM (active)
25,COCCn1c(C)cc(C(=O)CSc2nnc(C3CC3)n2C2CC2)c1C,inactive

row,SMILES,Potency
1,O=C(CCCO)N/N=C/c1cc(Br)ccc1O,inactive
2,COc1cccc2sc(NNC(=O)c3nc4ccccc4s3)nc12,inactive
3,O=C(Cn1c(-c2ccccn2)nc2ccccc21)NCCN1CCOCC1,inactive
4,CCN(c1ccccc1)S(=O)(=O)c1cc(C(=O)NCc2ccccn2)ccc1C,inactive
5,CCOc1ccc(NC(=O)C(C)N2C(=O)c3ccccc3C2=O)cc1 (stereo not given),inactive
6,CC(C)CN1CC(C)C(=O)N(c2ccccc2)C1=S (stereo not given),inactive
7,COc1cccc2cc(C(=O)NCc3ccc(C)cc3)c(=N)oc12,inactive
8,COc1cc(CN2CC(C)CC(C)C2)cc([N+](=O)[O-])c1O (stereo not given),inactive
9,O=C(c1ccc(S(=O)(=O)N2CCCC2)cc1)N1CCN(c2ccccc2F)CC1,inactive
10,CCn1cc(CN2CCC(C(=O)Nc3cccc(-c4cccc(Cl)c4)c3)CC2)cn1,12.6 µM (active)
11,O=C(NCCc1ccccc1)c1c[nH]c2ccc(F)cc2c1=O,inactive
12,O=C(NC1=CC(=O)c2ccccc2C1=O)c1ccccc1,10 µM (active)
13,CCOc1ccc(NC(=O)c2cn(C3CCCCC3)c(=O)c3c2c2ccccc2n3C)cc1,inactive
14,c1ccc(Nc2nc(N3CCOCC3)c3ccccc3n2)cc1,12.6 µM (active)
15,Cc1nn2c(c1-c1ccccc1)N=C(c1ccco1)CC2c1ccccc1 (stereo not given),0.517 µM (active)
16,CN(C(=O)CC1C(=O)NCCN1Cc1ccc2ccccc2c1)C1CCOCC1 (stereo not given),inactive
17,CCOc1ccc(CCNC(=O)COC(=O)c2ccc(F)c(S(=O)(=O)N3CCOCC3)c2)cc1OCC,inactive
18,O=C(C1C=CC(C(=O)N2CCOCC2)S1)N1CCOCC1 (stereo not given),inactive
19,CCn1nnc2cc(C(=O)Nc3ccc(C(=O)OC(C)C)cc3)ccc21,inactive
20,O=C(/C=C/c1ccc2c(c1)OCO2)NCc1ccc(F)cc1,inactive
21,Cc1ccccc1CCNC(=O)C1CCC(=O)N(Cc2ccc(Cl)cc2)C1 (stereo not given),inactive
22,CC(C)(C)C(=O)Cn1c(NCCO)nc2ccccc21,inactive
23,C=CC1=C(C)C2=NC1=CC1=NC(=CC3=NC(=CC4=NC(=C2)C(C)=C4CCC(=O)O)C(CCC(=O)O)=C3C)C(C=C)=C1C,inactive
24,COCC(=O)Nc1ccc(Br)cc1,inactive
25,COc1ccccc1C(=O)N(C1=NC(C)CS1)c1ccc(Cl)cc1 (stereo not given),inactive
